Results filed as inconclusive are left out. Calls of active or inactive are those of the source. Unless noted, calls follow the shape of the dose curve; as a rule, active = well fitted curve in the direction sought with a large enough effect in the repeat runs; inconclusive = weak or mixed curves; inactive = no such curve, though single readings can be large; an effect the other way counts as inactive or inconclusive.

Experiment [1] can be described thus: qHTS assay to identify aromatase inhibitors - cell viability counter screen (AID 743084;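 also: cells stimulated with testosterone during compound exposure; nearly all actives have a fitted effect of over 55% in size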; also: potency is read from the fitted curve at half-maximal effect). (In general: In qHTS, concentration-response curves come from the screen itself.)
Experiment [2] concerns the target Aryl hydrocarbon receptor (Homo sapiens) (UniProt P35869). The experiment in a line: qHTS assay to identify small molecule that activate the aryl hydrocarbon receptor (AhR) signaling pathway (AID 743085). Also: nearly all actives have a fitted effect of over 15% in size. Also: potency is read from the fitted curve at half-maximal effect.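 As to activation: HG2L7.5c1 human HepG2 liver cells with stably integrated DRE-driven firefly reporter; series mostly up to about 70 µM.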 The essentials:
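24 h compound exposure, 37C, HepG2-derived HG2L7.5c1 cells with DRE-responsive luciferase. Readouts: fluorescence viability, then luminescence at room temperature after 30 min.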

The nature of experiment [3]: qHTS assay to identify small molecule that activate the aryl hydrocarbon receptor (AhR) signaling pathway - cell viability counter screen (AID 743086). Also: nearly all actives have a fitted effect of over 45% in size. Also: potency is read from the fitted curve at half-maximal effect. An outline of the steps: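 HepG2-AhR-luc (HG2L7.5c1) cells, 4000/well, treated 24 h at 37 C with compound; viability measured as CellTiter-Fluor fluorescence after 30 min in the same wells as the luciferase read.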
Experiment [4] addresses Peroxisome proliferator-activated receptor gamma (Homo sapiens) (UniProt P37231). As to the kind of experiment: qHTS assay to identify small molecule agonists of the peroxisome proliferator-activated receptor gamma (PPARg) signaling pathway (AID 743094; active = well fitted activation curve with a large enough effect in the signal ratio in the repeat runs, not every such curve was filed as active; the % refers to the signal ratio). The essentials: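 GeneBLAzer PPARg UAS-bla HEK293H cells were plated, rested 5 h, then exposed to compounds for 17 h at 37C. Beta-lactamase activity was read by LiveBLAzer B/G FRET substrate fluorescence after 1 h at room temperature.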

Experiment [5] has the same target. As to the kind of experiment: qHTS assay to identify small molecule antagonists of the peroxisome proliferator-activated receptor gamma (PPARg) signaling pathway (AID 743191; calls by dose curve; also: series mostly up to about 63 µM; nearly all actives have a fitted effect of over 30% in size). The essentials: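 GeneBLAzer PPARg UAS-bla HEK293H cells, 5 h post-plating, exposed to compounds 17 h at 37C. LiveBLAzer B/G FRET substrate added for 1 h at room temperature; beta-lactamase reporter read by fluorescence intensity.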

Experiment [6] in a line: qHTS assay to identify small molecule antagonists of the peroxisome proliferator-activated receptor gamma (PPARg) signaling pathway - cell viability counter screen (AID 743194). Also: nearly all actives have a fitted effect of over 55% in size. An outline of the steps:
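Cytotoxicity counter screen in PPARg-bla HEK293H cells, same wells as reporter assay. Compounds plus 50 nM rosiglitazone (final) for 17 h at 37 C, then viability read by CellTiter-Glo luminescence.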

A short description of experiment [7]: qHTS assay for small molecule agonists of the antioxidant response element (ARE) signaling pathway (AID 743202; active = well fitted activation curve with a large enough effect in the signal ratio in the repeat runs, not every such curve was filed as active; the % refers to the signal ratio). An outline of the steps: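 ARE-bla HepG2 cells (beta-lactamase reporter under the antioxidant response element), plated 5 hours, then exposed to compounds 16 hours at 37 C. LiveBLAzer B/G FRET substrate added for 2 hours at room temperature; fluorescence intensity read.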

The nature of experiment [8]: qHTS assay for small molecule agonists of the antioxidant response element (ARE) signaling pathway - cell viability counter screen (AID 743203; calls by dose curve; also: nearly all actives have a fitted effect of over 55% in size). The essentials: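 ARE-bla HepG2 cells were plated, rested 5 h at 37C/5% CO2, then exposed to compounds in DMSO for 16 h. Viability was read as CellTiter-Glo luminescence after 30 min at room temperature, in the same wells as the ARE screen.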

Experiment [9] is described as follows: qHTS assay for small molecule activators of the heat shock response signaling pathway - cell viability counter screen (AID 743209). Also: nearly all actives have a fitted effect of over 50% in size. An outline of the steps:
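HSE-bla HeLa cells plated overnight, then exposed to Tox21 compounds (23 nL in DMSO) for 5 h at 37 C. After the bla reporter read, CellTiter-Glo was added in the same wells and luminescence read after 30 min at room temperature.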

A short description of experiment [10]: qHTS assay for small molecule activators of the heat shock response signaling pathway (AID 743210; active = well fitted activation curve with a large enough effect in the signal ratio in the repeat runs, with a control signal flat, not every such curve was filed as active; the % refers to the signal ratio; also: series mostly up to about 63 µM). The essentials: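 HSE-bla HeLa cells (beta-lactamase reporter under heat shock response elements), plated overnight, then exposed to compounds 5 h at 37 C; LiveBLAzer B/G FRET substrate added, 2.5 h at room temperature, fluorescence intensity read.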

Sequence of Peroxisome proliferator-activated receptor gamma (Homo sapiens) (P37231 whole entry, looked up): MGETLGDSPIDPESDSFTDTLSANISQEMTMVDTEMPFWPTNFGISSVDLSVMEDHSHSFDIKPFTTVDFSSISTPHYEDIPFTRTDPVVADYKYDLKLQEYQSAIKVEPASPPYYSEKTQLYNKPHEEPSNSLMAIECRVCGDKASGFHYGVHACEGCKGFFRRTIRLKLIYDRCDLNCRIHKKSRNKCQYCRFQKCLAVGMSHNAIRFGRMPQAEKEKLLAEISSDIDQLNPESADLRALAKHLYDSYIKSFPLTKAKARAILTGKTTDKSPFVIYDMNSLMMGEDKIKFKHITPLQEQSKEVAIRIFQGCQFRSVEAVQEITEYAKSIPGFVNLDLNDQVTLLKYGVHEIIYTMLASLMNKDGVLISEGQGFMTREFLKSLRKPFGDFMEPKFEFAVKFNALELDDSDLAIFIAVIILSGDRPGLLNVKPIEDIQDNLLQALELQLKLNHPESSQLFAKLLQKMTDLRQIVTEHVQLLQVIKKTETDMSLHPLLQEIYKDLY
Sequence of Aryl hydrocarbon receptor (Homo sapiens) (P35869 whole entry, looked up): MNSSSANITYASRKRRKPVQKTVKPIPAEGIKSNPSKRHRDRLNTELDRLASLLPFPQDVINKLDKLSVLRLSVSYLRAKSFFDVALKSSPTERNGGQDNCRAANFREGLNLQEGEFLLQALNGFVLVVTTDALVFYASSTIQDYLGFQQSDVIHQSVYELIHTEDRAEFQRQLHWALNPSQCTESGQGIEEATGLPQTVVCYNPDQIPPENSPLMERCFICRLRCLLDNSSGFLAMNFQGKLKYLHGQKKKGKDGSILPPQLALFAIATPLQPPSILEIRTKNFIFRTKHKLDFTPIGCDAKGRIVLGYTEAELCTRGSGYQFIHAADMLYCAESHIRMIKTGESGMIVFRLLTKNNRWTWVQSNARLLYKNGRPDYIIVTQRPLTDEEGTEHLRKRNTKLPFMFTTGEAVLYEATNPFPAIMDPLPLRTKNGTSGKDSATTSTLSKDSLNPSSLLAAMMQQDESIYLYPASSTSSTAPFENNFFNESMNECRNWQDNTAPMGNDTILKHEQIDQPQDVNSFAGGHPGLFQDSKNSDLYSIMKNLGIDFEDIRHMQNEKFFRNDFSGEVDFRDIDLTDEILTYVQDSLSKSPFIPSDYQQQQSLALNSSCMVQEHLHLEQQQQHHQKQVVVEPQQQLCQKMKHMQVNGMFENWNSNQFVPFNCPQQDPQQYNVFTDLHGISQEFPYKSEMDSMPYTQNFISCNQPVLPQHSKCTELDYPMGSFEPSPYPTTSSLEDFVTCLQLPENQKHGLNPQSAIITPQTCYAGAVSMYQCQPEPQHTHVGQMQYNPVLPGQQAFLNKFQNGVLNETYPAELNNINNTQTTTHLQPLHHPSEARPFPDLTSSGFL

Turning to `O=C(O)CN1C(=O)c2cccc3cccc(c23)C1=O`, the Potency result in [1], in experiment [2], in experiment [3], in [5], in experiment [6] and in experiment [7] was “inactive” throughout. For the same compound, the Potency entry in [8], in [9] and in [10] was “inactive” throughout. Also, the compound was called inactive in experiment [4].

Regarding `O=c1[nH][nH]c(=O)c2cc([N+](=O)[O-])ccc12`, the Potency result in [1], in experiment [2], in experiment [3], in experiment [5], in experiment [6] and in experiment [7] was “inactive” throughout. For the same compound, the Potency result in experiment [9] and in experiment [10] was “inactive” each time. The compound was called inactive in [4].

Turning to `CCc1ccc(C)cc1`, the Potency entry in experiment [1], in experiment [2], in experiment [3], in experiment [5], in experiment [6] and in [7] was “inactive” in each case. Further, the Potency entry in experiment [8], in experiment [9] and in experiment [10] was “inactive” each time. For the same compound, the outcome in experiment [4] was inactive.

Regarding `C=CC(=O)O`, the Potency entry in experiment [1], in experiment [2], in experiment [3], in [5], in [6] and in experiment [8] was “inactive” throughout. Besides, in experiment [9], the Potency result was “inactive”. Also, the outcome in experiment [4] was inactive.

As for `c1ccc(CCCc2ccncc2)cc1`, the Potency entry in experiment [1], in experiment [2], in experiment [3], in experiment [5], in experiment [6] and in experiment [8] was “inactive” each time. For the same compound, the Potency result in experiment [9] is “inactive”. In addition, the call in experiment [4] was inactive.

For the compound `O=C(O)c1cc(Cl)cc(Cl)c1O`, the Potency entry in [1], in experiment [2], in [3], in experiment [5], in experiment [6] and in [7] was “inactive” throughout. Further, the Potency result in [8], in experiment [9] and in experiment [10] was “inactive” throughout. For the same compound, the call in experiment [4] was inactive.

As for `CCN(Cc1cccc(S(=O)(=O)O)c1)c1ccc(C(=C2C=CC(=[N+](CC)Cc3cccc(S(=O)(=O)O)c3)C=C2)c2ccc(O)cc2S(=O)(=O)[O-])cc1`, the values for the Potency in experiment [1] and in experiment [3] were 29.5 µM (active) and 16.6 µM (active), respectively. In addition, the Potency result in experiment [2], in experiment [5], in experiment [6], in [7] and in [10] was “inactive” in each case. Further, the compound was classed as inactive in experiment [4].

Take `Nc1nc2ccc(OC(F)(F)F)cc2s1`: the Potency entry in experiment [1], in [3], in [5], in [6], in [7] and in [8] was “inactive” throughout. Moreover, the Potency entry in experiment [9] and in experiment [10] was “inactive” throughout. Also, the Potency in experiment [2] was 10.6 µM (active). Besides, the result in experiment [4] was inactive.

Consider `CC(C)N=C=NC(C)C`, for which the Potency entry in experiment [1], in experiment [2], in [3], in [5], in [6] and in experiment [7] was “inactive” in each case. In addition, the Potency entry in experiment [8], in experiment [9] and in [10] was “inactive” in each case. Also, the compound was classed as inactive in [4].

For the compound `FC(F)(F)C(F)(F)C(F)(F)C(F)(F)CCI`, the Potency result in experiment [1], in [2], in [3], in [5], in [6] and in experiment [7] was “inactive” each time. Besides, the Potency entry in [8] and in experiment [9] was “inactive” each time. Further, the result in experiment [4] was inactive.

Turning to `O=C(O)c1ccc(O)cc1O`, the Potency entry in [1], in [2], in experiment [3], in [5], in experiment [6] and in [7] was “inactive” each time. The Potency entry in experiment [8], in experiment [9] and in [10] was “inactive” throughout. The call in experiment [4] was inactive.

As to `CN=C(N)NC(=O)Nc1c(C)cccc1C`, the Potency result in experiment [1], in experiment [2], in [3], in experiment [5], in [6] and in [7] was “inactive” throughout. Also, the Potency result in [8] and in experiment [10] was “inactive” throughout. The call in [4] was inactive.

With `CC(C)(C)C1(CCc2ccc(Cl)cc2)CO1` (stereo not drawn), the Potency entry in [1], in experiment [2], in experiment [3], in experiment [5], in experiment [6] and in [7] was “inactive” in each case. Besides, the Potency entry in [8] and in experiment [9] was “inactive” in each case. Besides, the result in experiment [4] was inactive.

With `CCCCCCOC(=O)CCCCC`, the Potency entry in [1], in experiment [2], in experiment [3], in experiment [5], in experiment [6] and in [7] was “inactive” in each case. For the same compound, the Potency entry in [8], in experiment [9] and in experiment [10] was “inactive” throughout. Further, the call in experiment [4] was inactive.

Consider `OCC(CO)n1cnc(-c2ccc(F)cc2)c1-c1ccnc(Oc2ccccc2)n1`, for which the Potency entry in experiment [1], in [2], in [3], in [5], in experiment [6] and in experiment [9] was “inactive” throughout. Further, the Potency result in experiment [10] is “inactive”. Moreover, the call in experiment [4] was inactive.

As to `CC(=O)OCC1=C(C(=O)O)N2C(=O)[C@@H](NC(=O)CSc3ccncc3)[C@H]2SC1`, the Potency result in experiment [1], in experiment [2], in experiment [3], in [5], in experiment [6] and in experiment [8] was “inactive” each time. The Potency result in experiment [9] was “inactive”. Moreover, the call in [4] was inactive.

Turning to `CC(C)(C)CCCCCCOC(=O)c1ccccc1C(=O)OCCCCCCC(C)(C)C`, the Potency entry in experiment [1], in [2], in experiment [3], in [5], in [6] and in [8] was “inactive” in each case. The Potency entry in experiment [9] and in [10] was “inactive” throughout. The compound was called inactive in experiment [4].

For `O=C1CC[C@@H](C(=O)O)N1`, the Potency entry in [1], in [2], in [3], in [5], in experiment [6] and in [8] was “inactive” throughout. Besides, the Potency entry in [9] and in [10] was “inactive” each time. The call in experiment [4] was inactive.

In the case of `Cc1cccc2sc(N)nc12`, the Potency result in experiment [1], in experiment [3] and in [6] was “inactive” throughout. In addition, in experiment [2], the Potency was 27.6 µM (active). Also, the call in [4] was inactive.

Take `COC(CC(C)CCCC(C)(C)O)OC` (stereo not drawn): the Potency entry in experiment [1], in experiment [2], in experiment [3], in experiment [6], in experiment [7] and in experiment [8] was “inactive” in each case. The Potency entry in experiment [9] is “inactive”. The compound was classed as inactive in [4].

With `C=Cc1ccc(OC(C)=O)cc1`, the Potency result in experiment [1], in experiment [2], in experiment [3], in [5], in experiment [6] and in experiment [8] was “inactive” each time. Besides, the Potency result in [9] and in experiment [10] was “inactive” throughout. The call in experiment [4] was inactive.

Regarding `C1CCCCC1`, the Potency result in experiment [1], in [2], in experiment [3], in [5], in experiment [6] and in experiment [8] was “inactive” in each case. Moreover, the Potency entry in experiment [9] was “inactive”. Besides, in experiment [4], the compound was classed as inactive.

For the compound `CC1C(C)(C)C2=C(C(=O)CCC2)C1(C)C` (stereo not drawn), the Potency result in experiment [1], in experiment [2], in experiment [3], in [5], in experiment [6] and in [8] was “inactive” in each case. In addition, the Potency result in experiment [9] and in [10] was “inactive” throughout. Moreover, the compound was called inactive in experiment [4].

Regarding `O=C(C(=O)c1ccco1)c1ccco1`, the Potency entry in [1], in experiment [2], in experiment [3], in experiment [5], in experiment [9] and in experiment [10] was “inactive” each time. Moreover, in experiment [4], the call was inactive.

Take `O=C1NC(=O)c2cccc3cccc1c23`: the Potency result in experiment [1], in experiment [3], in [5], in experiment [6], in [8] and in experiment [9] was “inactive” each time. In addition, the Potency in experiment [2] was 21.7 µM (active). Besides, the call in experiment [4] was inactive.
